The target in experiment [1] is Lysosomal acid glucosylceramidase (Homo sapiens) (UniProt P04062). As to the kind of experiment: Glucocerebrosidase-p2 (AID 348; in the data active = potency below about 10 µM; also: potency is read from the fitted curve at half-maximal effect). The following applies: purified GBA, blue fluorogenic substrate, 40 min. An outline of the steps: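 Compounds titrated from 0.6 nM upwards against 0.2 nM enzyme in pH 5.9 citric acid/KH2PO4, taurocholate, tween-20; blue fluorogenic substrate 80 uM, 40 min room temperature, stopped and read Ex 365/Em 440 for AC50.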
Lysosomal acid glucosylceramidase (Homo sapiens), sequence (P04062 whole entry, looked up): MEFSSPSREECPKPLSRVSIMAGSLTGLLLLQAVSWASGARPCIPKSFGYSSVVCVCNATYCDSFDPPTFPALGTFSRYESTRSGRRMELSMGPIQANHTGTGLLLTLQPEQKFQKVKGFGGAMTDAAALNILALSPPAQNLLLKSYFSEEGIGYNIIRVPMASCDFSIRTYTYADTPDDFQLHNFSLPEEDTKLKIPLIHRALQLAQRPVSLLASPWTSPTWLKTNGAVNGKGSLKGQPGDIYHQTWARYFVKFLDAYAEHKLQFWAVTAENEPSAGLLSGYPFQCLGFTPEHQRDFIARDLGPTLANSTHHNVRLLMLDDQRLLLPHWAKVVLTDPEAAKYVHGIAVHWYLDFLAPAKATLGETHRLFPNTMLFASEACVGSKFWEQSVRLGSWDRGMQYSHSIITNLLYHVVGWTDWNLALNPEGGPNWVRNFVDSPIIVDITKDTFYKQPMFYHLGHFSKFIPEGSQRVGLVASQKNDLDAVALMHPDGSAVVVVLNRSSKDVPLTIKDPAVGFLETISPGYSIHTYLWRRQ

The nature of experiment [2]: AP1 Signaling Pathway (AID 357). Also: % is scaled to controls: 0 for no effect and ±100 for the full control effect. The following applies: ME-180 AP-1-bla reporter, EGF-induced, beta-lactamase ratio, 5 h; at 7.69 µM (top of the series) unless noted. In a few lines:
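ME-180 cells with beta-lactamase reporter under AP-1 response element, stimulated with EC50 EGF; compounds tested in titration series, 5 h at 37 °C. CCF4 substrate added 2.5 h at room temperature; 460/530 nm emission ratio gave %activity and AC50.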

For experiment [3], the target named is Cytochrome P450 1A2 (Homo sapiens) (UniProt P05177). Briefly: p450-cyp1a2 (AID 410; calls by dose curve; also: potency is read from the fitted curve at half-maximal effect;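 as to activity change, negative = inhibition: -100% = full effect of reference inhibitor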). The following applies: recombinant CYP1A2, luciferin-ME demethylation, luminescence; series mostly up to 11.4 µM. In a few lines:
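20nM CYP1A2 with 100uM Luciferin-ME (at Km) in 100mM KPO4; compound preincubated 10 min, NADPH regeneration added, 60 min at room temperature. Luciferin quantified by luminescence after detection reagent; normalized to 57 uM furafylline.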

Experiment [4] can be described thus: NFAT Signaling Pathway (AID 444).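 Also: carbachol stimulus at about its EC50 of 1 µM final; % is scaled to controls: 0 for no effect and ±100 for the full control effect.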 The following applies: Jurkat NFAT-bla M1, carbachol, beta-lactamase ratio, 5 h; at 7.69 µM (top of the series) unless noted. An outline of the steps: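 Jurkat cells with NFAT-driven β-lactamase reporter and co-expressed M1 receptor, stimulated with carbachol (final 1 uM, ~EC50), compound titration, 5 h at 37 °C. CCF4 loaded 1 h at RT; 460/530 nm ratio gave %activity and AC50.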

Experiment [5] in a line: Stat Signaling Pathway (AID 446).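 Also: ME-180 cervical cancer cells given 40 pM IL-6 alongside compound; SIE-controlled beta-lactamase reporter measured as 460/530 nm FRET emission ratio; % is scaled to controls: 0 for no effect and ±100 for the full control effect.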 To be noted: ME-180 SIE beta-lactamase reporter, IL-6 stimulated, 5 h; at 7.69 µM (top of the series) unless noted. In a few lines:
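IL-6/STAT signaling read in ME-180 cells via an SIE beta-lactamase reporter. Stimulus was 40 pM IL-6 (its AC50) for 5 hrs, so both activation and inhibition register.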

For experiment [6], the target named is Glucocorticoid receptor (Homo sapiens) (UniProt P04150). Briefly: GR-GFP Redistribution (AID 450;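 active = compounds whose dose series gives a full or clear partial fitted curve of increased nuclear translocation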; also: potency is read from the fitted curve at half-maximal effect). The following applies: U2OS GR-GFP nuclear translocation, laser cytometry, 2 h.
Glucocorticoid receptor (Homo sapiens), sequence (P04150 whole entry, looked up, the tested form may be a part): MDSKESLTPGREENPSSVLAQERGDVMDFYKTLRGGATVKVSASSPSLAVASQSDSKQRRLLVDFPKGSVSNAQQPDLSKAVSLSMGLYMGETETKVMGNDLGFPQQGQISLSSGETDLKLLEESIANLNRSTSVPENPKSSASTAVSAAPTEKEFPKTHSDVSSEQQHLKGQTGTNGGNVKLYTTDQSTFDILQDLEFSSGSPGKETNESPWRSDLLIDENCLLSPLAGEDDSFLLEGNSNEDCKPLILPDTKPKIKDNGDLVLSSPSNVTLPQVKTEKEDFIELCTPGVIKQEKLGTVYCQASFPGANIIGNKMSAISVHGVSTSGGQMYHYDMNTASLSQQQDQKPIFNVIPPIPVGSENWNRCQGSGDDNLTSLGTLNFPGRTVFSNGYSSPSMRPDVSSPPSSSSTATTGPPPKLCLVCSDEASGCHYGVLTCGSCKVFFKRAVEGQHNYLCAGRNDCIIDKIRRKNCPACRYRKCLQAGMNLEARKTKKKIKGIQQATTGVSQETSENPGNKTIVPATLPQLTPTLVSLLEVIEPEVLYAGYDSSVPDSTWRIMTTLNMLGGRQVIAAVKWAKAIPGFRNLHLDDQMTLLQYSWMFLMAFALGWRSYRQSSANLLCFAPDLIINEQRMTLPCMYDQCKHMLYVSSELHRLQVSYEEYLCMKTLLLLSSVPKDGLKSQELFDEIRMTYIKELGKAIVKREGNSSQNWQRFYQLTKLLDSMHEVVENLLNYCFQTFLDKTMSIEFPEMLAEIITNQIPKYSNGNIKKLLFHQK
Experiment [7] has the same target. Briefly: GR-EFC Redistribution (AID 451; calls by dose curve; also: potency is read from the fitted curve at half-maximal effect). To be noted: CHO-K1 GR-EFC translocation, beta-gal luminescence, 2 h. An outline of the steps: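 CHO-K1 cells expressing nuclear EA and GR-ED fragments of b-gal; compounds titrated up to 46 uM final, 2 h at 37 C. GR nuclear translocation read as complemented b-gal luminescence after 1 h RT detection.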
The target in experiment [8] is Mitogen-activated protein kinase 10 (Mus musculus) (UniProt Q61831). Briefly: JNK3 AlphaScreen Assay (AID 530).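 Also: kinase came from lysate of stimulated human HepG2 cells; signal reports phosphorylation of biotinylated GST-cJun 1-79 at Ser73 with 10 µM ATP; % is scaled to controls: 0 for no effect and ±100 for the full control effect.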 To be noted: JNK3 lysate, c-Jun phosphorylation; series mostly up to 57.1 µM. An outline of the steps: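 Pre-activated (IL-1β/TNFα) JNK3 in HepG2 lysates phosphorylates biotin-GST-cJun(1-79), 10 uM ATP; anti-phospho-cJun(Ser73) AlphaScreen read at room temperature, pH 7.6 Tris buffer. Compounds pre-incubated 15 min as titrations.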

Experiment [9] addresses 3',5'-cyclic-AMP phosphodiesterase 4B (Homo sapiens) (UniProt Q07343). As to the kind of experiment: qHTS Assay for Inhibitors of PDE-IV (AID 607; active = well fitted activation curve with a large enough effect in the main read-out, with a control signal flat, not every such curve was filed as active; also: % of control where 0% means no effect). To be noted: HEK293 ACTOne CNG channel cells, membrane potential fluorescence; series mostly up to 22.9 µM. In a few lines:
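Live HEK293 cells with a modified cyclic nucleotide-gated (CNG) channel report intracellular cAMP via membrane-potential dye fluorescence (ex 535/em 590 nm). Endogenous PDE-IV was targeted. Compounds were tested at up to 22.9 uM final; RO 20-1724 100 uM served as control.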

A short description of experiment [10]: qHTS Assay for Identification of Small Molecule Agonists for Hypoxia Response Element Signaling Pathway (AID 914; active = well fitted activation curve with a large enough effect in the signal ratio, with a control signal flat, not every such curve was filed as active; the % refers to the signal ratio; also: % of control where 0% means no effect). To be noted: ME-180 (cervical carcinoma) HRE-bla reporter, beta-lactamase ratio, CoCl2, 17 h; hits give high values. An outline of the steps:
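HRE-bla ME-180 assay for agonist-like enhancement of an EC50 CoCl2 stimulus: 17 h at 37 degrees Celsius, CCF4 for 2.5 h, ratiometric 460/530 nm signal converted to %Activity and fitted to AC50.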

In experiment [11] the target is Cytochrome P450 2D6 (Homo sapiens) (UniProt P10635). As to the kind of experiment: qHTS Assay for Inhibitors and Substrates of Cytochrome P450 2D6 (AID 891; active = well fitted inhibition curve with a large enough effect;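 also: luciferin methyl ether substrate demethylated by CYP2D6 with NADPH regeneration; % is scaled to controls: 0 for no effect and ±100 for the full control effect; nearly all actives have a fitted effect of over 60% in size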). The following applies: recombinant CYP2D6, luciferin-ME EGE luminescence; series mostly up to 11.4 µM. An outline of the steps: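 Human CYP2D6 (5 nM) with 30 uM Luciferin-ME EGE (at Km) in 100 mM KPO4, compound preincubated 10 min, then NADPH regeneration system for 60 min at room temperature. Luciferin read by luminescence; normalized to 1.43 uM quinidine.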
Cytochrome P450 2D6 (Homo sapiens), sequence (P10635 whole entry, looked up): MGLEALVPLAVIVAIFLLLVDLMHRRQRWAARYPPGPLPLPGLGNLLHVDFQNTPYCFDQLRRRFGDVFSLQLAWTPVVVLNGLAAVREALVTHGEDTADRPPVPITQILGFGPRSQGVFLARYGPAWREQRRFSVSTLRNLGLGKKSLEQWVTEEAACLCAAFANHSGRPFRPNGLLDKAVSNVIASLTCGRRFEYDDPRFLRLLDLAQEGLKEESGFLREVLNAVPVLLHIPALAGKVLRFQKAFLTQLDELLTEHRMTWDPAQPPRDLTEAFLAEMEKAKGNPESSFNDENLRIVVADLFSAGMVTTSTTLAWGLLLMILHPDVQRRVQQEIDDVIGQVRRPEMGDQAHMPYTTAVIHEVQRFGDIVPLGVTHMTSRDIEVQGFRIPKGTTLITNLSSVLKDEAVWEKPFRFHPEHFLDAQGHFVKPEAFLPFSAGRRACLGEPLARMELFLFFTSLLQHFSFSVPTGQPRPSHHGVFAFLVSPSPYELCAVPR

Values without a mark were called inactive. Results filed as inconclusive are left out. The source made the active and inactive calls. Unless noted, calls follow the shape of the dose curve; as a rule, active = well fitted curve in either direction with a large enough effect (not every such curve was filed as active); inconclusive = small, poorly fitted or top-dose-only effect, or another doubt; inactive = flat fitted curve, though single readings scatter. A value given as a limit tells only on which side of the number the result lay.

Cytochrome P450 1A2 (Homo sapiens), sequence (P05177 whole entry, looked up): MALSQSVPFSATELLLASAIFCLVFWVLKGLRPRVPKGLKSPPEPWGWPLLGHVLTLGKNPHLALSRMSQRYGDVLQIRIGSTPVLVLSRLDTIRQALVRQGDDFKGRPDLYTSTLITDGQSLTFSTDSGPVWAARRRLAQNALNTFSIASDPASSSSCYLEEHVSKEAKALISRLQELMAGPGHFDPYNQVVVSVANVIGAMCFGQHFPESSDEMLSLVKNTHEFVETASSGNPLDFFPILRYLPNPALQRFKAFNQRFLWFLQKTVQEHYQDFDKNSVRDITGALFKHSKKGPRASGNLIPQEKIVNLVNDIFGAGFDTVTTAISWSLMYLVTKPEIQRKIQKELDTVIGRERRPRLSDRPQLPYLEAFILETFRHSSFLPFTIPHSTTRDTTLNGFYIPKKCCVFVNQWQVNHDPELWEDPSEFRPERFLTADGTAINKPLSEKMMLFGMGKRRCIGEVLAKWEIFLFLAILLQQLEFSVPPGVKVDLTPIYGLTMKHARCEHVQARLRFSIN
3',5'-cyclic-AMP phosphodiesterase 4B (Homo sapiens), sequence (Q07343 whole entry, looked up): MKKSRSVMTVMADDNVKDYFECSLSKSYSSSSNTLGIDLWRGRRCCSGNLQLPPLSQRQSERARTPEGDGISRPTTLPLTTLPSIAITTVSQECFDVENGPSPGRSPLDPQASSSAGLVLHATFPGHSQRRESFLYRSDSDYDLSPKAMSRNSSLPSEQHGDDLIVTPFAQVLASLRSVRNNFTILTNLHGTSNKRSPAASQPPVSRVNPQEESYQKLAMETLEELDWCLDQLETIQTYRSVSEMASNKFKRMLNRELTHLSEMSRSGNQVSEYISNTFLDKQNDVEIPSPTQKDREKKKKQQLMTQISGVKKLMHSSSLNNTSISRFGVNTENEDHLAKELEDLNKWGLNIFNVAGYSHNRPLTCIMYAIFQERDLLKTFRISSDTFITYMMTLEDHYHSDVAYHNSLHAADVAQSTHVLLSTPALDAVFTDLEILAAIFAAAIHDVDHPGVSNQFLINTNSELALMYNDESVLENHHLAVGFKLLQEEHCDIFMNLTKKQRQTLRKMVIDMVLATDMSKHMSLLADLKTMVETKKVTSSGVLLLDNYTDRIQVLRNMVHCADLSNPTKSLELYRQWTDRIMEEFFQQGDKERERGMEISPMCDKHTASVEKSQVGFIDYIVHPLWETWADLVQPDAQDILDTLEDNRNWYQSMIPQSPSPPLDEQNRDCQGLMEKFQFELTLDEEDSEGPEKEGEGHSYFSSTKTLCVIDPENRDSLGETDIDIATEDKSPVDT

Take `COc1cc(CCN)c(OC)c(OC)c1`: the Potency in experiment [1] is more than 11.4 µM; in experiment [3] it was 3.16 µM (active); in [6] it was more than 46 µM; in [7] it was more than 9.22 µM. For the same molecule, the activity change, negative = inhibition in experiment [2] is 7.8%; in experiment [4], -9.45%; in [8], 4.46% [at 11.4 µM]. Also, the activity, negative = inhibition in experiment [5] is -3.83%. The molecule was called inactive in [9].
On to `C[C@@H]1O[C@H](OC2[C@@H](O)[C@H](O)C(O)[C@H](O)[C@H]2O)[C@@H](N)C[C@@H]1N=C(N)C(=O)O` (stereo not given in full), for which the figures for the Potency in [1], in experiment [6] and in [7] were more than 11.4 µM, more than 46 µM and more than 9.22 µM, respectively. Also, the activity change, negative = inhibition in experiment [2] is -0.614%; in [3] it was 1.2% [at 2.29 µM]; in [4], 8.22%; in experiment [8], 1.04% [at 11.4 µM]. In addition, the activity, negative = inhibition in [5] is 8.32%. In addition, the outcome in experiment [9] was inactive. In experiment [10], the activation is 3.06%.
With `C[C@@H](Cc1ccc(Cl)cc1Cl)NO`, the Potency is more than 11.4 µM in experiment [1], 0.251 µM (active) in experiment [3], more than 46 µM in experiment [6] and more than 9.22 µM in experiment [7]. Besides, the activity change, negative = inhibition in experiment [2] was 3.86%; in experiment [4] it was -11.6%; in experiment [8] it was 2.58% [at 11.4 µM]. Moreover, the activity, negative = inhibition in [5] was -0.402%. The outcome in [9] was inactive.
Consider `CC[C@@]1(O)C(=O)OCc2c1cc1n(c2=O)Cc2cc3c(NC(=O)CN)cccc3nc2-1`, for which the Potency in [1] was more than 11.4 µM; in experiment [6] it was more than 46 µM; in [7] it was more than 9.22 µM. Besides, the activity change, negative = inhibition in experiment [2] was -9.07%; in experiment [3], -12.3% [at 2.29 µM]; in [4], -29.2%; in experiment [8], -2.05% [at 11.4 µM]. Besides, in experiment [5], the activity, negative = inhibition is -20.5%. In addition, the molecule was called inactive in experiment [9].
In the case of `CC(C)c1ccc(C(O)(C(=O)O)c2ccc(C(C)C)cc2)cc1`, the Potency is more than 11.4 µM in [1], more than 46 µM in experiment [6] and more than 9.22 µM in experiment [7]. Further, the activity change, negative = inhibition in experiment [2] is 2.63%; in experiment [4], -9.63%; in experiment [8], 5.33% [at 11.4 µM]. Besides, the Potency entry in [3] and in [11] was “inactive” throughout. The activity, negative = inhibition in experiment [5] is 4.5%. Also, the call in [9] was inactive.
On to `NCCCN1CCN(c2ccccc2)CC1`, for which the Potency was more than 11.4 µM in [1], more than 46 µM in experiment [6] and more than 9.22 µM in [7]. In addition, the activity change, negative = inhibition in experiment [2] was 2.17%; in [4] it was -2.83%; in [8] it was -2.39% [at 11.4 µM]. Besides, the Potency result in experiment [3] is “inactive”. Moreover, the activity, negative = inhibition in [5] is 5.73%. Moreover, in [9], the outcome was inactive.
For the molecule `N#CCCCC[N+]12CN3CN(CN(C3)C1)C2`, the Potency in experiment [1] was more than 11.4 µM; in experiment [6], more than 46 µM; in experiment [7], more than 9.22 µM. For the same molecule, the activity change, negative = inhibition is 12.8% in experiment [2], 15% [at 2.29 µM] in experiment [3], 5.06% in [4] and 0.429% [at 11.4 µM] in [8]. The activity, negative = inhibition in experiment [5] was -17.9%. Besides, the call in experiment [9] was inactive.
